MCF10A rereplic: DNA re-replication induction in MCF 10a cells | MCF 10A DNA re-replication, Hoechst nuclear intensity, 48 h | Potency, µM (top dose mostly 46.1 µM), inactives show top-dose activity, positive = re-replication, usual class: activators | 350,000 compounds, 2.9% hits | AID 624296; note: potency is the fitted concentration of half-maximal effect; % of control where 0% means no effect; nearly all actives have a fitted effect of over 50% in size
KCNH2 WT inh: KCNH2 (human, wildtype) channel inhibition; 340,000 compounds, 0.37% hits; AID 720551; Q12809; U2OS, BacMam KCNH2, thallium flux FluxOr; active compounds read low; activity change, % at 1.84 µM;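 active = maximum activity change below -70%; inconclusive = maximum activity change between -70% and -50%; inactive = maximum activity change above -50%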; note: % is set by controls: 0 for no effect and ±100 for the full control effect
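U2OS cells transduced with wild-type KCNH2 virus are loaded with FluxOr dye for 45 min, and thallium flux is measured in kinetic reads before and after stimulation buffer. Rate constants are normalized to DMSO controls.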
SW480 rerep: inducers of DNA re-replication in SW480 colon cancer cells; SW480 DNA re-replication, Hoechst DNA content imaging, 48 h; Potency, µM (top dose mostly 46.1 µM), for inactives: at the highest dose re-replication activation, most hits filed as activators; 340,000 compounds, 1.8% hits; AID 624297; note: potency is the fitted concentration of half-maximal effect; % of control where 0% means no effect; nearly all actives have a fitted effect of over 55% in size
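Hoechst fluorescence of nuclei (405 nm excitation, 500-530 nm emission) measured by plate-scanning imager after 48 hr compound exposure at 37 C; re-replication scored as increased number of nuclei with elevated intensity.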
KCNH2 3.1 inh: blocks the human KCNH2 3.1 channel isoform. U2OS KCNH2 3.1, thallium flux FluxOr; active compounds read low. activity change, % (tested at about 1.8 µM). 340,000 compounds, 0.95% hits. AID 720553;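 active = maximum activity change below -70%; inconclusive = maximum activity change from -70% to -50%; inactive = maximum activity change above -50%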;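 note: thallium influx rate constant from kinetic fluorescence after stimulation buffer; % is set by controls: 0 for no effect and ±100 for the full control effect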
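Thallium flux via FluxOr fluorescence (Red40 quencher, 45 min loading) in U2OS cells virally expressing the KCNH2 3.1 isoform (1.77 x 10^8 /mL virus, overnight at 37 C). Rate constants from 2-min kinetic reads post-stimulation, normalised to positive and negative controls.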
KB-3-1 cytotox: kills parental KB-3-1 adenocarcinoma cells; KB-3-1 viability, CellTiter-Glo ATP luminescence, 72 h; Potency, µM (doses to about 46.1 µM), usual class: cytotoxic; 400,000 compounds, 1.4% hits; AID 1347075; note: potency is the fitted concentration of half-maximal effect; % is set by controls: 0 for no effect and ±100 for the full control effect; nearly all actives have a fitted effect of over 60% in size
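Parental KB-3-1 viability, qHTS format: 72 h compound exposure, 37 °C; CellTiter-Glo; media-only wells and DMSO plates as controls; concentration-effect fits on corrected data.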
KB-V1 cytotox: kills drug-selected multidrug resistant KB-V1 cells. KB-V1 MDR cells viability, CellTiter-Glo, 72 h. Potency, µM (titrated, usually from 46.1 µM), most hits filed as cytotoxic. 400,000 compounds, 3.4% hits; note: potency is the fitted concentration of half-maximal effect; % is set by controls: 0 for no effect and ±100 for the full control effect; nearly all actives have a fitted effect of over 60% in size
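Potencies derive from concentration-effect curves fitted to normalized luminescence (CellTiter-Glo) of KB-V1 cells treated for 72 h at 37 degrees C in phenol-red-free DMEM containing 10% FBS.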
* hit, by the source's call; [ ] = dose if it differs, or a comment. A selection: hits, their analogues and other compounds. The true share with any hit is near 7.6%. Unless noted, calls come from the whole dose curve; as a rule, active = well fitted curve in the direction sought with a large enough effect; inconclusive = small, poorly fitted or top-dose-only effect, or another doubt; inactive = no such curve, though single readings can be large; an effect the other way counts as inactive or inconclusive.

COc1ccc(NC(=O)c2cccc(OC(F)F)c2)cc1Cl was read as MCF10A rereplic 3.6%, KCNH2 WT inh -4.1, SW480 rerep -1.0%, KCNH2 3.1 inh -6.1, KB-3-1 cytotox inactive and KB-V1 cytotox 14.6µM*.
CCOP(=O)(OCC)c1nc(-c2cccc3ccccc23)oc1NCc1ccc(OC)cc1 was read as MCF10A rereplic inconclusive, KCNH2 WT inh -0.2, SW480 rerep 18.4µM*, KCNH2 3.1 inh 19.0, KB-3-1 cytotox inactive and KB-V1 cytotox inactive.
Screening O=C(NCc1ccc2c(c1)OCO2)c1cc([N+](=O)[O-])ccc1N1CCCCC1 returned MCF10A rereplic 2.59µM*, KCNH2 WT inh -9.6, SW480 rerep 5.8µM*, KB-3-1 cytotox 2.06µM* and KB-V1 cytotox inconclusive.
`COc1ccc(S(=O)(=O)n2nc(C)c(S(=O)(=O)N3CCCCCC3)c2C)cc1C` gave KB-3-1 cytotox inactive and KB-V1 cytotox inconclusive.
For O=C(/C=C/c1ccccc1)c1ccc(NC2=NCCCS2)cc1 the results were MCF10A rereplic 18.4µM*, KCNH2 WT inh 4.0, SW480 rerep inconclusive, KCNH2 3.1 inh -17.8, KB-3-1 cytotox inconclusive and KB-V1 cytotox 20.6µM*.
For COc1ccc(CCNc2oc(-c3cccc4ccccc34)nc2P(=O)(OC)OC)cc1OC the results were MCF10A rereplic inconclusive, KCNH2 WT inh 2.4, SW480 rerep inconclusive, KCNH2 3.1 inh -8.6, KB-3-1 cytotox inactive and KB-V1 cytotox 11.6µM*.
For CN1CCN(C2Cc3ccc(F)cc3Sc3cc(F)c(Cl)cc32)CC1 (centres undefined) the results were MCF10A rereplic inconclusive, KCNH2 WT inh -40.7, SW480 rerep inconclusive, KCNH2 3.1 inh -87.6*, KB-3-1 cytotox inconclusive and KB-V1 cytotox inactive.
`COc1ccc2c(c1)C(=O)CC(c1ccccc1F)O2` (centres undefined) gave MCF10A rereplic inconclusive, KCNH2 WT inh 2.1, SW480 rerep -4.0%[9.22 µM], KCNH2 3.1 inh -3.0, KB-3-1 cytotox inactive and KB-V1 cytotox inactive.
Screening Cn1cc(CCC(=O)N2CCCC(CCC(=O)NCc3ccc(F)c(F)c3)C2)cn1 (centres undefined) returned MCF10A rereplic 3.6%, KCNH2 WT inh 0.8, SW480 rerep 2.9%, KCNH2 3.1 inh -9.2, KB-3-1 cytotox inactive and KB-V1 cytotox inactive.
`Cc1ccc(NC(=O)CN(C)C(=O)c2cccnc2Nc2cccc(C(F)(F)F)c2)cc1` gave MCF10A rereplic inconclusive, KCNH2 WT inh -7.5, SW480 rerep inconclusive, KCNH2 3.1 inh 3.1, KB-3-1 cytotox inconclusive and KB-V1 cytotox inconclusive.
COC(=O)c1ccc(Sc2ccccn2)c([N+](=O)[O-])c1 was read as MCF10A rereplic 12.1%, KCNH2 WT inh 2.3, SW480 rerep -1.5%, KCNH2 3.1 inh -8.2, KB-3-1 cytotox inactive and KB-V1 cytotox inconclusive.
Screening O=c1c2ccccc2[nH]c2ccc(O)cc12 returned MCF10A rereplic -11.6%, KCNH2 WT inh 6.6, SW480 rerep 23.1µM*, KCNH2 3.1 inh -0.5, KB-3-1 cytotox inactive and KB-V1 cytotox inactive.
For Cc1nc([N+](=O)[O-])c(Br)n1CC(=O)c1ccc(F)cc1 the results were MCF10A rereplic 20.6µM*, KCNH2 WT inh 2.2, SW480 rerep inconclusive, KCNH2 3.1 inh -0.2, KB-3-1 cytotox inactive and KB-V1 cytotox inactive.
Cc1ccc(C(=O)c2ccccc2C(=O)OCC(=O)Nc2ccc(SC(F)F)cc2)cc1 was read as MCF10A rereplic inconclusive, KCNH2 WT inh 1.0, SW480 rerep 21.6%, KCNH2 3.1 inh -15.7, KB-3-1 cytotox inactive and KB-V1 cytotox 11.6µM*.
For COc1ccccc1CNC(=O)[C@@H]1CCCN1C(=O)C1CCN(S(=O)(=O)c2ccc(C)cc2)CC1 the results were MCF10A rereplic 0.5%, KCNH2 WT inh 3.2, SW480 rerep -0.6%, KCNH2 3.1 inh 12.0, KB-3-1 cytotox inactive and KB-V1 cytotox 16.4µM*.
For Cc1ccc(C(=O)CN2/C(=C(\O)c3ccccc3)C(=O)c3ccccc3S2(=O)=O)c(C)c1 the results were MCF10A rereplic inconclusive, KCNH2 WT inh -4.9, SW480 rerep inconclusive, KCNH2 3.1 inh 3.9, KB-3-1 cytotox inconclusive and KB-V1 cytotox 2.31µM*.
`CCOc1cccc(N(C(=O)c2ccco2)C(C(=O)NC2CCCC2)c2cccnc2)c1` (centres undefined) gave MCF10A rereplic 3.7%, KCNH2 WT inh -1.7, SW480 rerep -0.1%, KCNH2 3.1 inh -3.6, KB-3-1 cytotox inactive and KB-V1 cytotox inconclusive.
Screening CCSc1nsc(NC(=O)Nc2ccccc2Cl)n1 returned MCF10A rereplic inconclusive, KCNH2 WT inh 3.8, SW480 rerep 18.5%, KCNH2 3.1 inh -1.8, KB-3-1 cytotox inconclusive and KB-V1 cytotox inconclusive.
O=C(COc1ccc(C(=O)c2ccccc2)cc1)NCC1CCCCC1 was read as MCF10A rereplic 18.4µM*, KCNH2 WT inh -0.8, SW480 rerep 0.3%, KCNH2 3.1 inh -13.6, KB-3-1 cytotox inactive and KB-V1 cytotox inactive.
For CN(C)CCNC(=O)c1cccc2nc3cccc(F)c3nc12 the results were MCF10A rereplic inconclusive, KCNH2 WT inh -12.4, SW480 rerep 21.6%, KCNH2 3.1 inh 2.9, KB-3-1 cytotox 4.11µM* and KB-V1 cytotox inconclusive.
Screening CC(C)(C)OC(=O)COc1cc(O)c2c(=O)cc(-c3ccccc3)oc2c1 returned MCF10A rereplic 7.3%, KCNH2 WT inh -0.4, SW480 rerep inconclusive, KCNH2 3.1 inh -3.6, KB-3-1 cytotox inactive and KB-V1 cytotox inactive.
COc1cccc(C2NC(=O)CCC2[N+](=O)[O-])c1 (centres undefined) was read as MCF10A rereplic 1.6%, KCNH2 WT inh inconclusive, SW480 rerep -8.5%, KCNH2 3.1 inh 7.5, KB-3-1 cytotox inactive and KB-V1 cytotox inactive.
For CC(=O)Nc1ccc(/C=C/c2ccnc3ccccc23)cc1 the results were KB-3-1 cytotox inactive and KB-V1 cytotox inactive.
`CC1CCCCN1S(=O)(=O)c1ccc(C(=O)Nc2nnc(-c3ccccc3Cl)o2)cc1` (centres undefined) gave MCF10A rereplic inconclusive, KCNH2 WT inh 28.8, SW480 rerep 22.6%, KCNH2 3.1 inh 4.2, KB-3-1 cytotox inconclusive and KB-V1 cytotox 16.4µM*.
For COc1cccc(CN2CCN(Cc3cccc(Oc4ccccc4)c3)CC2)c1OC the results were MCF10A rereplic 14.6µM*, KCNH2 WT inh 5.6, SW480 rerep 23.1µM*, KCNH2 3.1 inh 3.0, KB-3-1 cytotox inactive and KB-V1 cytotox inactive.
Screening COC(=O)/C=C1\OCc2cc(OC)c(OCc3ccccc3)cc21 returned KB-3-1 cytotox inactive and KB-V1 cytotox inactive.
